Experimental data: PubChem BioAssay AID892 (National Center for Advancing Translational Sciences (NCATS), 2007)
Screen size: about 75,000 compounds; about 20 (0.03%) were called active. Calls follow the shape of the dose curve; as a rule, active = well fitted inhibition curve with a large enough effect; inconclusive = small, poorly fitted or top-dose-only effect; inactive = no such curve, though single readings can be large or run the other way. The list is a sample of the results. Square brackets hold non-standard residues; d marks the D form. Peptide text beside a SMILES is read from it. ξ: configuration not given here. ξV = CC(C)C(N)C(=O)O

Molecular target: Breast cancer type 1 susceptibility protein (Homo sapiens) (UniProt P38398)
Experiment: qHTS Assay for Inhibitors of BRCT-Phosphoprotein Interaction (Red Fluorophore)
Settings: BRCT-phosphopeptide binding, red fluorescence polarization; series mostly up to 76.9 µM; activity change, negative = inhibition: at the top concentration
Experimental: NIH Molecular Libraries Screening Centers Network [MLSCN]
NIH Chemical Genomics Center [NCGC]
PI Name: Natarajan, Amarnath; University of Texas
A complex of BRCT (C-terminal portion of BRCA1, MW ~35 kDa, His-tagged) and fluorescently labeled pBACH1 phosphorylated 10 aa peptide fragment of BACH1, a helicase implicated in DNA repair, is incubated with library members. Inhibitors of BRCT-pBACH1 binding are detected by a decrease in the fluorescence polarization (FP) of the fluorophore. In order to minimize the effect of fluorescence artifacts and to increase the overall robustness of the screen, the compound library members were incubated in separate reactions with rhodamine-labeled probe-protein complexes. Protein and labeled probes were supplied by Dr. Amarnath Natarajan, Department of Pharmacology and Toxicology, University of Texas Medical Branch Galveston, TX.
Assay Buffer: 16mM Na2HPO4, 4 mM NaH2PO4, 150 mM NaCl, 1 mM EDTA, 1 mM DTT, 0.02% NaN3, and 0.01% Tween 20 at pH 7.3.
Assay Controls: 100 nM TAMRA labeled decapeptide dispensed into columns 3 and 4 to generate negative control (full inhibition of
binding, -100 % activity). 100 nM labeled decapeptide/100 nM protein in columns 1, 2, 5 - 48. Titration of unlabeled decapeptide control (from 10 mM, then 1:2 dilution in duplicate) pin-transferred to column 2, rows 1 to 16. Column 1 is neutral.
Three uL of reagents were dispensed to 1536-well Greiner black solid-bottom plates. Compounds and controls (23 nL) were transferred via Kalypsys PinTool. The plates were incubated for 12 min at room temperature, and then read on ViewLux (Perkin-Elmer) High-throughput CCD imager using BODIPY for the rhodamine-labeled decapeptide probe polarization filter sets. During dispense, reagent bottles were kept submerged into 4 deg C water bath and all liquid lines were covered with aluminum foil to minimize probe and protein degradation. All screening operations were performed on a Kalypsys robotic system (Kalypsys, Inc., San Diego, CA) containing one RX-130 and two RX-90 anthropomorphic robotic arms. The timing and order of assay plates passing through the screening system were adjusted such that each compound library plate was assayed against the fluorescein- and rhodamine-labeled assay systems at immediately adjacent time points.
% is scaled to controls: 0 for no effect and ±100 for the full control effect.

Chain of Breast cancer type 1 susceptibility protein (Homo sapiens) (P38398 whole entry, looked up): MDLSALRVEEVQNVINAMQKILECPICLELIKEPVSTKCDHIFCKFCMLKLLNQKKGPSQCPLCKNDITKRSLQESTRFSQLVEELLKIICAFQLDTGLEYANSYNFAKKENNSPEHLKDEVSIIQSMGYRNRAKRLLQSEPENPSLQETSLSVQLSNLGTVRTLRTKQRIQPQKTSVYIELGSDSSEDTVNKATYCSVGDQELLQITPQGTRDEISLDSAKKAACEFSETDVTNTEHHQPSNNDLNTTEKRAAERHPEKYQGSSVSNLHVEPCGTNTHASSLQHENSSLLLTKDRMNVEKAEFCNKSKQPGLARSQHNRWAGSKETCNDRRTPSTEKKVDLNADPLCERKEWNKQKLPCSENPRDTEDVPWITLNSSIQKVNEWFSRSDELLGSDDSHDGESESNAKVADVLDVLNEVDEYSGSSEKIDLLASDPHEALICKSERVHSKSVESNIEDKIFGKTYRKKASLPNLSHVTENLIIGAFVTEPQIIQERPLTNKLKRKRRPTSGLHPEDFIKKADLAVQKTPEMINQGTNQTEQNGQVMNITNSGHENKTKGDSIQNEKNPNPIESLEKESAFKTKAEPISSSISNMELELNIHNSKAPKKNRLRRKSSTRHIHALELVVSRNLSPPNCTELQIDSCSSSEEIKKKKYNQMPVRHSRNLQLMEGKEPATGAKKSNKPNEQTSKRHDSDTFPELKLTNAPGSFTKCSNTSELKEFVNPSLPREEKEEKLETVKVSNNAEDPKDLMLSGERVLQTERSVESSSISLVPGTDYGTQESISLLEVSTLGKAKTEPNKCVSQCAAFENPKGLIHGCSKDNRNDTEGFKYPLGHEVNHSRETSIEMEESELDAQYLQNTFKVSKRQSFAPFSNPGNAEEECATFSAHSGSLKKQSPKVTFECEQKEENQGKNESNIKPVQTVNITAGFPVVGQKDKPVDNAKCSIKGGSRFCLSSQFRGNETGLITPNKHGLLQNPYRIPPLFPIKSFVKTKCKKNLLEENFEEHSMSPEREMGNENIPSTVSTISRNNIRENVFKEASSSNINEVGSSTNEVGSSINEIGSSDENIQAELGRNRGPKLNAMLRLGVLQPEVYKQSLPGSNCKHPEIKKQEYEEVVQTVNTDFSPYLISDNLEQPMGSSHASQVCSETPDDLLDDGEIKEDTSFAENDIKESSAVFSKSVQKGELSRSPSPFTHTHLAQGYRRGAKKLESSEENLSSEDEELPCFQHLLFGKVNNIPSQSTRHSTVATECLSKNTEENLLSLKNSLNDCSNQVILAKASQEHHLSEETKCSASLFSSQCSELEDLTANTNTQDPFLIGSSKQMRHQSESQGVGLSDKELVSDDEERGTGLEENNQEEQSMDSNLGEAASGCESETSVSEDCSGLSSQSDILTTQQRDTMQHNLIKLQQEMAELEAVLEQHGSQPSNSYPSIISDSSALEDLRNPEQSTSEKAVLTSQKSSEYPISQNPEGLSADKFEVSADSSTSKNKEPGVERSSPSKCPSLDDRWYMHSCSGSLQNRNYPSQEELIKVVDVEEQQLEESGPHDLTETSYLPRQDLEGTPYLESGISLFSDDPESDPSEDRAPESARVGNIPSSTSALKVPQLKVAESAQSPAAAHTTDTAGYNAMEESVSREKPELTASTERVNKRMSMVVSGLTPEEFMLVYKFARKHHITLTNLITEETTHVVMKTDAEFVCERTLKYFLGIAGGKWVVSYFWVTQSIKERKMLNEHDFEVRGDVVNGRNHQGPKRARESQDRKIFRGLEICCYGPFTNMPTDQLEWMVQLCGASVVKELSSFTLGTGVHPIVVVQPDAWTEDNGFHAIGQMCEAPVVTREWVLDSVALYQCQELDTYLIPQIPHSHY

Activity change, negative = inhibition, inactive:
CCS(=O)(=O)N1CCN(C(=O)c2cccs2)CC1 -0.859%
Cc1nc2cnc(Nc3ccccc3)nc2n(Cc2ccc(F)cc2)c1=O 2.61%
CCCCC[C@H](O)CCCC(=O)O 1.58%
COc1ccc(-c2cc(C(F)(F)F)nc(SCCC(=O)NCc3ccco3)n2)cc1 -0.281%
CCn1cc(C(=O)NCC2COc3ccccc3O2)c2cc(OC)c(OC)cc2c1=O (stereo unspecified) -0.433%
CC(=O)NC(C(=O)NCC(N)=O)C(C)C (stereo unspecified) (Ac-[ξV]-Gly-NH2) 0.622%
CN1CCCC1CCO[C@@](C)(c1ccccc1)c1ccc(Cl)cc1 (stereo partly specified) 1.2%
Nc1ccccc1N 0.594%
COC(=O)[C@@H]1C[C@H]2CC[C@H](O)C[C@H]2N1Cc1ccc(N2CCN(C)CC2)cc1 -0.952%
O=C(O)c1cccc(S(=O)(=O)NCCO)c1 1.54% [at 15.4 µM]
CCCN1[C@H](C(=O)OC)C[C@@]2(O)[C@@H](O)[C@@H](O)[C@@H](O)C[C@@H]12 0.469%
CCOC(=O)c1sc(NC(=S)n2cc(C)cn2)c(C(=O)OCC)c1C -1.09%
CCc1nc(C)cn1S(=O)(=O)c1cc(OC)c(C)cc1C 0.696%
COc1ccc(CN2C(=O)CN=C2Nc2ccc(C)cc2C)cc1 0.673%
COc1ccc2c(c1OC)C(=O)N(c1ncn[nH]1)C2 -2.61%
C=CCn1c(COc2ccccc2)nnc1SCC(=O)NCC(=O)OCC 0.0764%
Clc1ccc(C2[C@H]3CN(CC4CCCCC4)[C@H](c4ccccc4)C34CC2(c2cccnc2)C4)cn1 (stereo partly specified) 0.586%
COCC(=O)N1CCC2(CCCN(c3ccccc3)C2)CC1 -0.355%
Cc1cccc(Cn2c(SCCO)nc3c2c(=O)n(C)c(=O)n3C)c1 -1.18%
CS(=O)(=O)N(CC(=O)N1CCOCC1)c1ccc2c3c(cccc13)CC2 0.749%
Cc1cc(C)nc(SCc2nnc(SCC(=O)Nc3ncc(C)s3)n2Cc2ccco2)n1 -0.299%
CCOc1ccc(CNC(=O)C2CC(=O)N(C3CCCC3)C2)cc1OC (stereo unspecified) 1.07%
O=C(Nc1cccc(F)c1)c1ccc(S(=O)(=O)N2CCCC2)cc1 1.38%
COc1ccc(-c2cc(C(F)(F)F)n3nc(C(=O)N4CCOCC4)c(Cl)c3n2)cc1 -0.981%
O=C(OCC(O)C(O)COC(=O)c1ccccc1)c1ccccc1 (stereo unspecified) -0.448%
O=C(c1cnn2ccccc12)N1CCc2ccccc21 -0.328%
CCCNS(=O)(=O)c1ccc2c(c1)CCCN2C(C)=O 0.548%
CC1Cc2ccccc2N1C(=O)Cn1cnc2ccccc2c1=O (stereo unspecified) 0.0211%
COC(=O)COc1ccc(S(=O)(=O)Nc2ccc(NC(C)=O)cc2)cc1 -0.143%
O=C1CCC(C(=O)Nc2ccc(OC(F)F)cc2)N1 (stereo unspecified) -0.0225%
CCOC(=O)N1CCN(C(=O)c2cc3c(-c4ccc(Cl)cc4)nn(C)c3s2)CC1 0.778%
O=C1c2cccnc2C(=O)N1Cc1cccs1 0.534%
Nc1nc(N)c2[nH]c(CNc3ccc(C(=O)O)cc3)nc2n1 1.19% [at 15.4 µM]
O=C(O)[C@@H]1[C@@H](C(=O)O)[C@]23C[C@@]2(C(=O)O)[C@]2(C(=O)O)CCC3=C3CCCC312 1.09% [at 15.4 µM]
CC(=O)Nc1ccc(S(=O)(=O)N2CCN(CCCOc3cc(C)ccc3C)CC2)cc1 -0.555%
O=C(CSc1nc2[nH]ncc2c(=O)n1-c1ccccc1)N1CCCc2ccccc21 12.7%
CC(C)CNC(=O)C1CCCN(S(=O)(=O)c2ccc(-n3cnnn3)cc2)C1 (stereo unspecified) 1.01%
Cn1c(N)c(C(=O)COC(=O)c2cc(C(F)(F)F)nc3c(C(F)(F)F)cccc23)c(=O)n(C)c1=O -2.05%
CCCC1CC(C)(C(=O)Cn2[nH]c(=O)ccc2=O)OC1=O (stereo unspecified) -1.89%
C[C@@H]1O[C@@H](OC[C@H]2O[C@@H](Oc3c(-c4cccc(O)c4O)oc4cc(O)cc(O)c4c3=O)[C@H](O)[C@@H](O)[C@@H]2O)[C@H](O)[C@H](O)[C@H]1O 0.502%
CCOC(=O)C1CCCCN1Cc1ccc(OC)c(OC)c1OC (stereo unspecified) -0.0383%
O=C(Nc1c(-c2ccccc2)nc2c(Br)cc(Br)cn12)c1ccco1 -1.98%
Cc1ccc(S(=O)(=O)N2CCN(C(=O)CCC(=O)NC3CCCc4ccccc43)CC2)cc1 (stereo unspecified) 1.14%
C[C@@H]1C[C@H]2[C@@H]3C[C@H](F)C4=CC(=O)C=C[C@@]4(C)[C@]3(F)[C@H](O)C[C@]2(C)[C@@]1(O)C(=O)CO -0.634% [at 34.4 µM]
Cc1oc(CC(C)C)c(CN2CCCC2)c1C(=O)O -0.0692%
Fc1ccc(OCc2nn3c(Cn4nnc5ccccc54)nnc3s2)cc1 -0.165%
COc1ccc(OC)c(NC(=O)CCN2CCC(C)CC2)c1 -1.49%
COC(=O)c1c(-c2ccc(C)cc2)csc1N -0.205%
O=C(OC(C(=O)NC1CCCC1)c1ccc(F)cc1)c1ccno1 (stereo unspecified) 1.14%
CCOc1ccccc1NC(=O)CCc1ccc(C)o1 0.664%
Cc1c(C(=O)OCC(=O)N(CCC#N)c2ccccc2)oc2c1ccc1ccccc12 -1.38%
O=C1c2cccnc2C(Nc2ccc(S(=O)(=O)N3CCCCCC3)cc2)N1Cc1ccccc1 (stereo unspecified) -1.92%
Cc1cc(C)n(C(=O)c2ccc(S(=O)(=O)N3CCCC3)cc2)n1 0.192%
Cn1c(SCc2nc3ccccc3s2)nnc1-c1ccc2c(c1)OCO2 1.04%
COC(=O)[C@@H]1C[C@@]2(O)[C@H](O)[C@H](O)[C@H](O)C[C@H]2N1Cc1ccc(C(C)(C)C)cc1 0.112%
CC1=C(C(=O)OCc2ccccc2)C(c2ccco2)n2ncnc2N1 (stereo unspecified) 0.427%
CCOC(=O)N1CCC(NC(=O)C(C)n2c3ccccc3c3cnn(C)c(=O)c32)CC1 (stereo unspecified) -0.528%
C=CCNc1nnc(C)c2ccccc12 -0.8%
COc1cccc(N(CC(=O)Nc2cccc(F)c2)S(C)(=O)=O)c1 1.38%
Cc1cnc(CNc2ncncc2-c2ccccc2Cl)cn1 -0.849%
O=C(Cn1nc(C(F)(F)F)c2c1CCC2)NCc1ccc(F)cc1 2.4%
O=C1CC(N2CCN(C(c3ccccc3)c3ccccc3)CC2)C(=O)N1 (stereo unspecified) 0.264%
CCOC(=O)c1cccc(NC(=O)CCc2c(C)nc3ncnn3c2C)c1 -1.78%
C/C(=C\c1ccco1)C1Nc2cccc3cccc(c23)N1 -2.79%
Brc1ccc(OCCn2ccnc2)cc1 1.45%
O=C(Cl)c1ccccc1[N+](=O)[O-] 0.844%
